{"source": "PubChem BioAssay (EPA / NIEHS)", "note": "Calls of active or inactive are those of the source. Rule for the calls: active = hit-call score of the fitted dose curve at least 0.9, where 1 is the maximum; inactive = score below 0.9. Peptide text beside a SMILES is read from it."}
{"experiment": "CCTE_Shafer_MEA_acute_per_network_burst_spike_number_mean: CCTE's Neural Acute Assay for Average Number of Spikes in a Network Burst, Shafer Lab (AID 2284019)", "method": "CCTE_Shafer_MEA_acute assay is conducted using Axion Biosystems 48 well microelectrode array (MEA) plates and Maestro recording system. Each well of the MEA plate contains a grid of 16 microelectrodes embedded in the culture surface. Electrically active cells, such as neurons, can be cultured over the electrodes, and electrical activity in these cells can be recorded extracellularly. The spontaneous firing of neurons is captured from each electrode on a microsecond timescale providing both temporally and spatially precise data. […] The CCTE_Shafer_MEA_acute assay uses primary cultures of rat cortical neurons. As these cultures mature over time, neural networks develop functional activity and form cohesive networks in which electrical activity can be highly coordinated. Baseline 40-minute recordings are made on days post-plating 13 or 15, followed by a secondary 40-minute recording after chemical exposure.CCTE_Shafer_MEA_acute_per_network_burst_spike_number_mean is a component of the CCTE_Shafer_MEA_acute assay. It measures the average number of spikes (action potential firings) in a network burst (temporally-clustered group of spikes across multiple electrodes) as the total number of spikes in a network burst divided by the number of network bursts during a recording in a microelectrode array (MEA) using Axion Biosystems Maestro 768 channel amplifier with the AxIS adaptive spike detector. The recordings before and after chemical treatment are used to calculate a percent change in the mean number of spikes in a network burst in each well.Data from the assay component CCTE_Shafer_MEA_acute_per_network_burst_spike_number_mean was analyzed into 1 assay endpoint. This assay endpoint, CCTE_Shafer_MEA_acute_per_network_burst_spike_number_mean, was analyzed in the negative analysis fitting direction relative to DMSO as the negative control and baseline of activity. Using a type of functional reporter, gain or loss-of-signal activity can be used to understand electrical activity.\nSpontaneous activity in the cortical cultures was recorded using an Axion Biosystems Maestro 768 channel amplifier and Axion Integrated Studios (AxIS) v1.8 (or later) software. The amplifier recorded from all channels simultaneously (gain = 1200 x; sampling rate = 12.5 kHz/channel): raw signals were filtered with a Butterworth band-pass filter (300-5000 Hz), which filters out slower local field potentials leaving only fast potentials, i.e., \"spikes\", arising from extracellular currents associated with action potentials (Pine 2006; Wheeler and Nam 2011). On-line spike detection of filtered signals was conducted with the AxIS adaptive spike detector, using a threshold of 8x the root mean squared (rms) noise on each channel. Any electrodes with rms noise levels greater than 5 uV were grounded (e.g., no data were recorded). Once grounded, an electrode was grounded for the duration of the experiment. All recordings were conducted at 37 C. Wells were deemed usable if on the day of the exposure >/= 10 electrodes were active (defined as >/= 5 spikes/min). On DIV 13 or 15, a minimum of three wells from one cortical culture preparation were treated with each compound (0.03-40 uM). Prior to recording baseline activity, each mwMEA plate was placed in the Maestro at 37 C and allowed to sit for 20 min while firing rates stabilized. Baseline activity (40 min) was recorded before the addition of each compound. An additional 40 min of spontaneous activity was recorded in the presence of each compound. Changes in network parameters relative to baseline were assessed following compound treatment."}
{"compound": "c1ccc(Nc2cccc3ccccc23)cc1", "outcome": "inactive"}
{"compound": "CC(C)C(=O)OCCc1ccccc1", "outcome": "inactive"}
{"compound": "Nc1nc(N)nc(-c2ccccc2)n1", "outcome": "inactive"}
{"compound": "CCCCCCCCCCCC(=O)N(C)CC(=O)O", "AC50": "613 nM (active)"}
{"compound": "Cc1c(C(=O)c2c[nH]n(C)c2=O)ccc(S(C)(=O)=O)c1C1=NOCC1", "outcome": "inactive"}
{"compound": "Oc1ccccc1Cc1ccccc1O", "outcome": "inactive"}
{"compound": "CC1(C)CC(O)CC(C)(C)N1[O]", "outcome": "inactive"}
{"compound": "CC(CCC(=O)O)(c1ccc(O)cc1)c1ccc(O)cc1", "outcome": "inactive"}
{"compound": "COC(=O)[C@H](Cc1ccccc1)NC(=O)[C@@H](N)CC(=O)O", "note": "(H-Asp-Phe-OMe)", "outcome": "inactive"}
{"compound": "Nc1cccc(N)n1", "AC50": "45.6 nM (active)"}
{"compound": "C1CNCCN1", "outcome": "inactive"}
{"compound": "CC/C=C\\CCOC(=O)c1ccccc1O", "AC50": "3 nM (active)"}
{"compound": "CCCC(C)C(=O)OCC", "note": "(stereo not drawn)", "outcome": "inactive"}
